Measurements as given in PubChem BioAssay AID1745848 (National Center for Advancing Translational Sciences (NCATS), 2022).
The whole screen tested about 2,100 compounds, of which about 940 (45%) were called active. About 48% were inconclusive and are not listed. The call rests on the fitted dose curve; in most records, active means well fitted inhibition curve with a large enough effect; inconclusive means small, poorly fitted or top-dose-only effect; inactive means no such curve, though single readings can be large or run the other way. The set was probably picked from earlier hits. The list shows a part of the results.

assay: Confirmatory qHTS for Inhibitors of ATXN expression; conditions: ATXN2-luciferase reporter cells, luminescence, 24 h; series mostly up to 11.5 µM; activity change, negative = inhibition: at the top concentration; further: nearly all actives have a fitted effect of over 65% in size;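 on activity change, negative = inhibition: 0% = DMSO vehicle wells and -100% = medium-only wells without cells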
In short: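 A titration, incubated 24 h with reporter cells expressing ATXN2-luciferase. Luminescence (SteadyGlo) gives ATXN2 expression, multiplexed GF-AFC fluorescence gives viability; normalised to DMSO and medium-only wells.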
Potency means the concentration at half of the fitted maximal effect.

Question: Which Potency does the source give for `COc1ccccc1C(=O)Nc1nc(-c2ccc(S(=O)(=O)N3CCOCC3)cc2)cs1` here?
Answer: 3.98 µM (active)

Question: Which “activity change, negative = inhibition” value does the source give for `Cc1cc2nc(-c3nnnn3Cc3ccccc3)c(=O)[nH]c2cc1C` here?
Answer: -0.827% (inactive)

Question: Which Potency does the source give for `O=C(N/N=C/c1cc(Cl)ccc1O)c1ccccc1Br` here?
Answer: 3.98 µM (active)

Question: Which Potency does the source give for `CC(C)c1ccc(S(=O)(=O)c2cc3cc(Br)ccc3oc2=O)cc1` here?
Answer: 25.1 µM (active)

Question: For `COc1ccc(/C=C/C(=O)c2ccc([N+](=O)[O-])o2)cc1OC`, which Potency is on record?
Answer: 7.94 µM (active)

Question: Which Potency does the source give for `CN(CC(=O)NCc1ccc(F)cc1)CC(=O)Nc1ccc(Cl)c(C(F)(F)F)c1` here?
Answer: 25.1 µM (active)

Question: With `O=C(Cc1ccc(-c2ccccc2)cc1)Nc1ccccn1` as the compound, how does the Potency read?
Answer: 15.8 µM (active)

Question: With `CCOC(=O)c1c(NC(=O)CSc2nnnn2-c2ccccc2)sc2c1CC(C)(C)NC2(C)C` as the compound, how does the Potency read?
Answer: 3.55 µM (active)

Question: For `CC(=O)NC(c1ccccc1)c1cc(Cl)c2cccnc2c1O` (centres undefined), which Potency is on record?
Answer: 2.82 µM (active)

Question: Which Potency does the source give for `CCCC(NCC(O)COc1ccc(-c2ccccc2)cc1)c1ccccc1` (centres undefined) here?
Answer: 25.1 µM (active)

Question: With `CC(OC(=O)c1cc(Br)ccc1O)C(=O)Nc1ccc(S(=O)(=O)N2CCCC2)cc1` (centres undefined) as the compound, how does the Potency read?
Answer: 28.2 µM (active)

Question: With `COc1ccccc1NS(=O)(=O)c1cccc(C(=O)N/N=C/c2ccc([N+](=O)[O-])o2)c1` as the compound, how does the Potency read?
Answer: 11.2 µM (active)

Question: With `Cc1ccc2[nH]c(O)c(N=NC(=O)C3CC3c3ccccc3)c2c1Br` (centres undefined) as the compound, how does the “activity change, negative = inhibition” value read?
Answer: -23.6% (inactive)

Question: For `COC1=C(c2ccccc2)C(=O)c2ccccc2C1=O`, which “activity change, negative = inhibition” value is on record?
Answer: -16.5% (inactive)

Question: With `CCOc1ccc(CCNC(=O)c2ccc(OCc3c(C)noc3C)cc2)cc1OCC` as the compound, how does the “activity change, negative = inhibition” value read?
Answer: -13.2% (inactive)

Question: For `COc1ccccc1N1CCN(c2ccnc3cc(Cl)ccc23)CC1`, which Potency is on record?
Answer: 12.6 µM (active)

Question: Which Potency does the source give for `CCc1nc2ccc(C(=O)NCCOc3ccc(OC)cc3)cn2c1N(CCC(C)C)CCN(C)C` here?
Answer: 3.98 µM (active)

Question: Which Potency does the source give for `CCCOc1ccc(C(=O)C(CN2CCOCC2)c2ccccc2)cc1` (centres undefined) here?
Answer: 25.1 µM (active)

Question: With `O=C(Nc1nc(-c2ccccn2)cs1)c1ccccc1-n1cnnn1` as the compound, how does the Potency read?
Answer: 2 µM (active)

Question: Which Potency does the source give for `Cc1ccc(CN2CC(C(=O)Nc3ncc(C)s3)CC2=O)cc1` (centres undefined) here?
Answer: 1.78 µM (active)

Question: For `Cc1cc(SCC(=O)N/N=C/c2ccc(O)cc2O)nc2ccccc12`, which Potency is on record?
Answer: 11.2 µM (active)

Question: For `COc1ccc(-c2nc(NC(=O)C3CC(=O)N(c4ccc5c(c4)OCCO5)C3)sc2C)cc1` (centres undefined), which Potency is on record?
Answer: 8.91 µM (active)

Question: For `Oc1ccc(C2CNCc3sccc32)cc1O` (centres undefined), which “activity change, negative = inhibition” value is on record?
Answer: -15.3% [at 57.5 µM] (inactive)

Question: Which Potency does the source give for `O=C(CN1CCCC1)N/N=C/c1c(O)ccc2ccccc12` here?
Answer: 1.78 µM (active)
